Compound activity (PubChem BioAssay)
Sfp inh: qHTS Assay for Inhibitors of Bacillus subtilis Sfp phosphopantetheinyl transferase (PPTase). 3.5% of 310,000 active. Biochemical Sfp PPTase activity, qHTS. AID 1490, 2009. Potency, µM, without a hit: largest response in the series, negative = inhibition, hits mostly inhibitors. 4'-phosphopantetheinyl transferase ffp (Bacillus subtilis), Q9F4F7;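 note: the enzyme is Sfp with the accession as filed and its product quenches rhodamine fluorescence; potency is the fitted concentration of half-maximal effect; 0% = enzyme reaction without inhibitor and -100% = no enzyme wells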
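With Hepes-Na pH 7.6 buffer containing 10 mM MgCl2, Sfp (15 nM) modified BHQ-2-YbbR (12.5 uM) using rhodamine-CoA (5 uM). Two reads 30 minutes apart at 525/598 nm yielded each well's rate.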
CCT chaperon mod: High-Throughput Screening for Modulators of Cytosolic Chaperonin Activity; purified chaperonin ATPase assay, HTRF ADP detection, 30 min; activity change, % (no concentration beside the values), hits read low; 0.3% of 360,000 active; AID 651819, 2012; in the data active = activity change below about -30%
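We incubate TRiC, 40 or 20 nM final, with library compounds at 76 uM and 10 uM ATP for 30 min at 37 °C. ADP formed is detected with Transcreener HTRF reagents after 30 min at room temperature.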
PLK1 PBD block: qHTS for Inhibitors of PLK1-PDB (polo-like kinase 1 - polo-box domain): Primary Screen | Serine/threonine-protein kinase PLK1 (Homo sapiens), P53350 | Plk1 PBD binding of FITC phosphopeptide, fluorescence polarization | Potency, µM, without a hit: max response, negative = inhibition, most hits filed as inhibitors | 2.8% of 360,000 active | AID 720504, 2013; note: potency is the fitted concentration of half-maximal effect; series mostly up to about 57 µM; nearly all actives have a fitted effect of over 65% in size
Target sequence (P53350 whole entry, looked up, the tested form may be a part): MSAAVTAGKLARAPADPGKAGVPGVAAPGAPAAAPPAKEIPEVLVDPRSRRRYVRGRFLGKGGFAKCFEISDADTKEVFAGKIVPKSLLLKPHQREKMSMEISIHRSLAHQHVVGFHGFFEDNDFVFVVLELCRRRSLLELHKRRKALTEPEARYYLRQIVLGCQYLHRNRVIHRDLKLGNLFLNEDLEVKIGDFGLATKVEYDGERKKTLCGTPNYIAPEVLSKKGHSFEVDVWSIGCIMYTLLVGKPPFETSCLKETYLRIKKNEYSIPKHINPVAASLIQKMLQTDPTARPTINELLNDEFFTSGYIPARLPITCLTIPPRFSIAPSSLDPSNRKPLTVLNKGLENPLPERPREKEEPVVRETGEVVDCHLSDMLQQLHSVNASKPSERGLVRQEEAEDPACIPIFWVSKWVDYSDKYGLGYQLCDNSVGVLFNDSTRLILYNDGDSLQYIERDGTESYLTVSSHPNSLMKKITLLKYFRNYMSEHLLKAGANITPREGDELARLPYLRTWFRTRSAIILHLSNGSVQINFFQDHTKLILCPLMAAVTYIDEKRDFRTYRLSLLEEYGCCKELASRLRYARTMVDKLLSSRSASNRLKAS
VDR inhibitor: Inhibitors of the vitamin D receptor (VDR): qHTS; AID 504847, 2011; Vitamin D3 receptor (Homo sapiens), P11473; 0.93% of 400,000 active; Potency, µM, for the others: max response, negative = inhibition, actives largely listed as inhibitors; VDR-SRC2-3 peptide fluorescence polarization, 2 h; note: potency is the fitted concentration of half-maximal effect
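Fluorescence polarization assay of small-molecule disruption of VDR binding to coregulator peptide SRC2-3. Compounds and controls pin-transferred, then read after 2 h incubation at ambient room temperature.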
MmCpn inh: Inhibitors of TCP-1 ring complex (TRiC) of Methanococcus maripaludis (MmCpn): qHTS; 0.031% of 330,000 active; purified Mm-Cpn ATPase, ADP Transcreener TR-FRET; Chaperonin Mm-Cpn (Methanococcus maripaludis); Potency, µM (top dose mostly 76.9 µM), for inactives: at the highest dose activity, negative = inhibition, usual class: inhibitors; note: potency is the fitted concentration of half-maximal effect; nearly all actives have a fitted effect of over 80% in size
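Measured: ADP formation by purified Mm-CPN. Conditions: 25 nM protein, 10 uM ATP, Tris pH 7.4 with Mg2+, K+ and DTT, 37°C for 30 min. Detection: Transcreener HTRF after 30 min at room temperature.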
G9a block: qHTS Assay for Inhibitors of Histone Lysine Methyltransferase G9a; Histone-lysine N-methyltransferase EHMT2 (Homo sapiens), Q96KQ7; G9a H3K9 monomethylation, AlphaScreen, 2 h; AID 504332, 2011; 8.8% of 350,000 active; Potency, µM (series often up to 102 µM), inactives show at the highest dose activity, negative = inhibition, actives largely listed as inhibitors; note: potency is the fitted concentration of half-maximal effect; nearly all actives have a fitted effect of over 75% in size
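Signal arises when biotinylated H3K9 peptide, once monomethylated, bridges streptavidin donor and antibody-captured acceptor beads. Enzyme at 20 nM was preincubated 15 min with test compounds; peptide 500 nM and SAM 20 uM then reacted for 2 h.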
* = called active by the depositor; ? = inconclusive; / = no result given; [ ] = dose if it differs, or a comment. Rows were chosen to be rich in hits. Some 10% of all compounds tested hit in one or more screens of this group. Unless noted, calls come from the whole dose curve; as a rule, active = well fitted curve in the direction sought with a large enough effect; inconclusive = small, poorly fitted or top-dose-only effect, or another doubt; inactive = no such curve, though single readings can be large; an effect the other way counts as inactive or inconclusive. Unless noted, % is set by controls: 0 for no effect and ±100 for the full control effect.

SMILES	Sfp inh	CCT chaperon mod	PLK1 PBD block	VDR inhibitor	MmCpn inh	G9a block
CCOC(=O)N/N=C1/C[C@@H](O)[C@@H](O)[C@@H]2[C@@H]3C(=O)N(Cc4ccc5c(c4)OCO5)C(=O)[C@H]3CC[C@H]12	-2.7%	/	/	/	/	/
CC(C)(C)C(=O)OCOP(=O)(OCOC(=O)C(C)(C)C)C(C)(Oc1ccc(O)cc1)P(=O)(OCOC(=O)C(C)(C)C)OCOC(=O)C(C)(C)C	?	/	/	-2.9%	/	3.55µM*
O=[N+]([O-])c1ccc(CSc2nnc(SCc3ccc(Cl)cc3)s2)cc1	16.0%	-2.3	?	-9.6%	-0.6%	35.5µM*
COc1ccc(OC)c(CNC(=O)CCc2c(C)nc3c(c2C)c(=O)n(C)c(=O)n3C)c1	/	/	/	-17.5%	/	-1.1%[59 µM]
COc1ccc(C2C3=C(N=C4SCC(=O)N42)c2ccccc2CC3)cc1OC (stereo not drawn)	?	2.7	-12.2%	6.1%	?	39.8µM*
COc1ccc(-c2nc(C)c(CCNC(=O)C(=O)Nc3ccccc3F)s2)cc1	/	/	/	-0.2%	/	21.3%[59 µM]
Cc1nnsc1-c1nc2ccccc2[nH]1	13.3%	-1.4	-18.2%	-3.9%	-5.2%	28.2µM*
COc1ccc(/C=C/C(=O)c2ccc3ccccc3c2O)cc1CN1CCOCC1	?	-2.7	-5.3%	-28.3%	-1.6%	6.31µM*
CC1(C)CCCN(C(=O)c2ccc3c(c2NCCO)C(=O)c2ccccc2C3=O)C1	-17.3%	-17.8	2.7%	-16.2%	-3.2%	35.5µM*
CN(C(=S)NC1=CCS(=O)(=O)C1)C1CCCCC1	-18.6%	1.5	-5.2%	-3.0%	2.0%	10µM*
Cc1nc(SCc2cc(=O)c3cccc(F)c3[nH]2)n[nH]1	/	/	/	4.7%	/	-1.8%[59 µM]
Cc1ccc(NC(=O)CSc2nnc(Cc3cccn3C)n2-c2ccc(F)cc2)c(C)c1	?	-7.2	0.0%	-6.0%	-0.5%	28.2µM*
CC1C(=O)N2CCCc3cc(NS(=O)(=O)c4ccc(F)cc4)cc1c32 (stereo not drawn)	/	-0.9	-3.8%	-1.1%	-0.2%	50.1µM*
COc1cc(OC)cc(OC(=O)c2cccc(S(=O)(=O)N3CCN(C)CC3)c2)c1	/	-0.1	-10.0%	0.4%	4.5%	?
COc1ccc(N(C(=O)COc2ccccc2OC)S(=O)(=O)c2ccc(Cl)cc2)cc1	/	/	/	-11.4%	/	-22.7%[59 µM]
COc1ccc(OC)c(C(=O)NC(CC(N)=O)c2ccc(NCc3ccc(F)c(F)c3)c([N+](=O)[O-])c2)c1 (stereo not drawn)	-7.1%	-1.8	-10.0%	9.4%	0.4%	89.1µM*
Cc1[nH]n(-c2ccccc2)c(=O)c1N=Nc1c(Cl)cccc1Cl	23.5%	-0.1	3.2%	1.3%	2.6%	22.4µM*
CCC/C=C1/CCCOC(C(=O)NCCOC)(C(F)(F)F)C1 (stereo not drawn)	3.6%	/	/	?	/	/
Oc1ccc(CN2CCN(c3ccccc3)CC2)c2cccnc12	25.0%	0.8	-27.9%	14.8%	0.1%	3.16µM*
Cc1ccc(-c2cc(NC(=O)COc3c(C)cc(C)cc3C)on2)cc1	/	/	/	3.0%	/	3.8%[59 µM]
COc1ccc(C(=O)Nc2cc3c4c(c2)C(C)C(=O)N4CCC3)c(OC)c1 (stereo not drawn)	/	-2.0	-4.1%	6.3%	1.9%	-35.0%
CCC(C)NC(=O)CSc1nc2cc(S(=O)(=O)N3CCOCC3)ccc2n1CC (stereo not drawn)	/	1.8	-2.8%	-5.0%	-2.4%	-33.9%
Nc1cc(N)nc(SCc2cc([N+](=O)[O-])cc3c2OCOC3)n1	10.6%	-0.5	?	17.0%	-4.5%	70.8µM*
CCCc1nc(SCc2cc(=O)c3ccc(C)c(C)c3[nH]2)n[nH]1	/	/	/	4.5%	/	56.2%[59 µM]
C=CCn1c(C)cc(C2=NNC(=NCc3ccccc3)SC2)c1C	-5.1%	0.9	-10.0%	-3.0%	1.5%	?
SMILES	Sfp inh	CCT chaperon mod	PLK1 PBD block	VDR inhibitor	MmCpn inh	G9a block
Cc1cc(C)c2nc(N(CCN(C)C)C(=O)c3ccc(S(=O)(=O)N(C)CC4CCCO4)cc3)sc2c1 (stereo not drawn)	?	-1.2	-2.3%	2.6%	-1.5%	79.4µM*
CCOC(=O)Cc1ccc(NC(=O)c2ccc(C(C)(C)C)cc2)cc1	24.5%	1.9	5.32µM*	-7.9%	2.1%	11.3%
COc1cc(S(=O)(=O)NCc2ccccn2)ccc1Cl	6.8%	-0.4	23.8µM*	?	-2.0%	25.4%[59 µM]
C=CCn1c(O)c(N=Nc2ccccc2C)c2ccccc21	25.1µM*	-1.1	-29.3%	-19.5%	3.1%	3.98µM*
c1c2c(cc3sc(N4CCOCC4)nc13)OCO2	35.5µM*	-1.7	26.7µM*	?	-0.7%	-49.6%[2.33 µM]
Cc1ccc(S(=O)(=O)Nc2ccc(O)c(S(=O)(=O)c3ccc(C)cc3)c2)cc1	1.8%	1.5	-5.4%	4.8%	0.2%	/
CNc1ncncc1-c1ccc(C(=O)N(C)C)cc1	-22.4%	/	/	7.3%	/	/
O=C(CSc1ncn[nH]1)c1ccccc1	56.2µM*	1.3	23.8µM*	?	0.1%	3.16µM*
COc1ccc(S(=O)(=O)/N=C2\C=C(Nc3ccc(O)cc3)C(=O)c3ccccc32)cc1	-9.8%	0.9	-7.1%	-6.1%	-10.2%	8.91µM*
Cc1cc(Cl)ccc1NC(=O)CCS(=O)(=O)c1cc2c(cc1C)NC(=O)CO2	/	/	/	-5.7%	/	8.3%[59 µM]
COc1cc(/C=N/NC(=O)c2ccoc2C)ccc1O	0.3%	-0.7	-2.4%	-18.0%	-0.5%	50.1µM*
COc1ccccc1CNC(=O)C(CC(C)C)N1Cc2ccccc2C1=O (stereo not drawn)	/	/	/	-3.6%	/	3.2%[59 µM]
O=C(O)CC/C(=N/NC(=O)c1cn(-c2ccccc2)nc1-c1ccccc1)C(=O)O	-16.6%	1.0	?	-7.5%	2.5%	35.5µM*
CN(C)S(=O)(=O)c1cccc(NC(=S)NC(=O)c2ccco2)c1	/	-0.5	-2.7%	-7.7%	-1.5%	39.8µM*
COCCCNc1c2c3c(cccc3[nH]c1=O)C(=O)c1ccccc1-2	79.4µM*	-0.8	0.377µM*	-8.5%	-12.0%	-11.2%
O=C(CS(=O)(=O)Cc1ccccc1)N1CCN(c2cccc(C(F)(F)F)c2)CC1	7.1%	-1.1	29.9µM*	-14.1%	-0.5%	?
CCOC(=O)C1CCCN(Cc2ccccc2OCC)C1 (stereo not drawn)	-12.1%	-2.4	-0.2%	-4.0%	1.3%	?
Cc1c(NC(=O)Nc2ccc(Br)cc2F)sc2nc3n(c(=O)c12)CCC(C)CC3 (stereo not drawn)	/	/	/	17.0%	/	-0.2%[59 µM]
C=CCN(CC=C)C(=O)c1c(OC)cccc1OC	0.0%	3.8	-5.9%	4.9%	0.8%	8.6%
COC(=O)[C@H](Cc1ccccc1)NC(=O)O[C@@H]1C(=O)c2cc(OC)ccc2O[C@H]1c1cccc(OC)c1	-21.8%	/	/	-3.0%	/	/
Cc1ccc2oc3c(c(=O)c2c1)C1(C(=O)N(C)c2ccccc21)N(CCCO)C3=O (stereo not drawn)	/	/	/	5.2%	/	-8.8%[59 µM]
CC(C)NC[C@H](O)COc1cccc2ccccc12	4.3%	-1.0	-5.6%	7.8%	/	2.2%[59 µM]
